# Data reported in PubChem BioAssay (NCI).
# About 83,000 compounds went through this panel and 20% of them were active in at least one assay; those are over-represented in the sample as a whole.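 Step 1: grow cells in 96-well plates. Step 2: add test compound at a single concentration. Step 3: incubate 48 h. Step 4: record percent growth.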 Activity calls are given as the source filed them. How the source made its calls: active means growth percent below 10; inactive means the rest.
# Test system: MDA-MB-468 breast
# Assay: NCI-60 one-dose screen, 48 h (100 = growth as untreated, 0 = no growth, -100 = all killed)
# Conditions: 10 µM unless noted
row,SMILES,growth
1,CCc1nnc(NC(=O)c2ccoc2COc2ccccc2)s1,52.7% (inactive)
2,O=C(Cn1c(=O)sc2nc3ccccc3nc21)Nc1ncc(Cc2cccc(Cl)c2Cl)s1,107% (inactive)
3,CCCCCCN(CCCCCC)c1ccc(/C=C2/SC(=O)N(c3nc(N4CCCC4)nc(N4CCCC4)n3)C2=O)c(C)c1,59% (inactive)
4,CCOC(=O)[C@@H]1[C@H](c2ccccc2)[C@H]([N+](=O)[O-])[C@H](c2cn(-c3ccccc3)nc2C)N1Cc1ccccc1,82.9% (inactive)
5,O=S(=O)(NCCNc1cc(-c2c(-c3cccc(O)c3)nc3sccn23)ccn1)c1ccc(Br)cc1,47.7% (inactive)
6,COc1ccc(C(=O)OC2C(OC3C(O)COC(O[C@H]4C[C@H]5[C@@H]6CC=C7C[C@@H](O)CC[C@]7(C)[C@H]6CC[C@]5(C)[C@H]4[C@H](C)C(=O)CCC(C)C)C3OC(=O)C(C)C)OCC(O)C2O)cc1 (stereo partly drawn),-2.45% (active)
7,COc1ccc(C(=O)CC#N)cc1,103% (inactive)
8,O=C(NCCCCO)c1cncnc1Nc1ccc2c(ccn2Cc2cccc(F)c2)c1,67% (inactive)
9,Cc1ccc(-c2cc3nc(C(Cl)Cl)nc(-c4cccs4)n3n2)cc1,39.5% (inactive)
10,C=CCn1c(SCC(=O)Nc2cccc(C(=O)/C=C/c3ccccc3)c2)nc2ccccc2c1=O,78.9% (inactive)
11,Fc1cccc(-c2nc(-c3c[nH]c4ncccc34)cs2)c1,29.4% [100 µM] (inactive)
12,CCN1CC(CCN2CCOCC2)C(C(c2ccccc2)c2ccccc2)C1=O (stereo not drawn),102% (inactive)
13,Cc1ccc(Cn2cc(COc3ccc4c5ccnc(C)c5n(CCCc5ccccc5)c4c3)nn2)cc1,99% (inactive)
